Assay [1] can be described thus: antimalarial activity against Dd2 strain (AID 2302;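 active = growth inhibition above 50% at the single 2 µM test dose, taken to imply half-maximal potency below 2 µM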;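 also: 0% = DMSO untreated growth and 100% = chloroquine plus artemisinin killed control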). The settings on record: P. falciparum Dd2 in RBCs, LDH growth readout, 72 h; at 2 µM; hits give high values.
Assay [2] can be described thus: HepG2 cytotoxicity, primary screen, cytotoxicity control for P. falciparum antimalarial project, cell-based, ATP luminescence (AID 2303;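 active = inhibition above 50%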;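 also: 0% = DMSO wells and 100% = digitonin-killed cells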). The note with it: HepG2 viability, 24-48 h, at 10 µM, hits give high values.
Assay [3] deals with L-lactate dehydrogenase (Plasmodium falciparum (isolate CDC / Honduras)) (UniProt Q27743). In words: PfLDH activity inhibition – cell lysate, 3D7 strain, counter-screen for P. falciparum growth inhibition project (AID 2304).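 Also: 0% = vehicle and 100% = reference inhibitor.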 The note with it: P. falciparum 3D7 crude extract, LDH APAD/NBT absorbance; at 2 µM; hits give high values.
A short description of assay [4]: inhibition of 3D7 malaria parasite growth – strain 3D7 (AID 2306).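 Also: 0% = DMSO wells and 100% = chloroquine plus artemisinin control wells.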 The settings on record: P. falciparum 3D7 erythrocytic growth, LDH absorbance, 72 h; at 2 µM; hits give high values.
In assay [5] the target is Calcium-dependent protein kinase 1 (Plasmodium falciparum (isolate 3D7)) (UniProt P62344). Briefly: PfCDPK1 kinase inhibitors, biochemical, TCAMS library (AID 1159585; cut-off not given, nearly all actives have IC50 up to about 0.98 µM;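 also: inhibitors leave more ATP so luminescence rises with inhibition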). The note with it: recombinant PfCDPK1, Kinase-Glo ATP depletion luminescence.
Assay [6] has as its target Plasmodium falciparum protein kinase 6 (PK6, PF3D7_1337100) (UniProt Q8IDW1). In words: PfPK6 kinase inhibitors, biochemical, TCAMS library (AID 1159586). The note with it: recombinant PfPK6, Kinase-Glo ATP depletion luminescence.
For assay [7], the target named is Protein kinase 7 (PK7), Plasmodium falciparum 3D7 (PF3D7_0213400) (UniProt Q7YTF7). Briefly: inhibition of Plasmodium PK7 catalytic activity – biochemical, TCAMS antimalarial set, Kinase-Glo luminescence (AID 1159587). The note with it: recombinant PfPK7, Kinase-Glo ATP depletion luminescence.
The target in assay [8] is Calcium-dependent protein kinase 4 (Plasmodium falciparum (isolate 3D7)) (UniProt Q8IBS5). Briefly: PfCDPK4 kinase inhibitors, biochemical, TCAMS library (AID 1159588; cut-off not given, nearly all actives have IC50 up to about 0.91 µM). The note with it: recombinant PfCDPK4, Kinase-Glo ATP depletion luminescence.

The values that follow come from PubChem BioAssay.

Unmarked numbers belong to inactive results. For some assays here: Potency and affinity values are given separately. The source made the active and inactive calls. Unless noted, no rule for the calls is given here.

Chain of Calcium-dependent protein kinase 4 (Plasmodium falciparum (isolate 3D7)) (Q8IBS5 whole entry, looked up): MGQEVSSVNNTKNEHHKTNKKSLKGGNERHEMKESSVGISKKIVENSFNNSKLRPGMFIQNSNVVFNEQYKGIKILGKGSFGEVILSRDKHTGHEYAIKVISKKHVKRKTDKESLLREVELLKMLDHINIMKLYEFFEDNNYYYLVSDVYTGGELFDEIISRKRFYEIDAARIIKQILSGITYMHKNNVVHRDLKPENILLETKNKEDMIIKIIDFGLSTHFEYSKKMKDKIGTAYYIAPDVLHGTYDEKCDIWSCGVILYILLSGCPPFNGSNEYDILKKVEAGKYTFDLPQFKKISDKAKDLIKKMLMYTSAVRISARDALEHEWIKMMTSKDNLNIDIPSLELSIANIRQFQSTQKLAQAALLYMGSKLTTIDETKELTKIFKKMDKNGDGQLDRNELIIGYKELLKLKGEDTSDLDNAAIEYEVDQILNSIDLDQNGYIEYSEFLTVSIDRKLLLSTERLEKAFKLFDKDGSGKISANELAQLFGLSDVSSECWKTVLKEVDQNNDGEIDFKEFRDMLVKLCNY
Chain of L-lactate dehydrogenase (Plasmodium falciparum (isolate CDC / Honduras)) (Q27743 whole entry, looked up): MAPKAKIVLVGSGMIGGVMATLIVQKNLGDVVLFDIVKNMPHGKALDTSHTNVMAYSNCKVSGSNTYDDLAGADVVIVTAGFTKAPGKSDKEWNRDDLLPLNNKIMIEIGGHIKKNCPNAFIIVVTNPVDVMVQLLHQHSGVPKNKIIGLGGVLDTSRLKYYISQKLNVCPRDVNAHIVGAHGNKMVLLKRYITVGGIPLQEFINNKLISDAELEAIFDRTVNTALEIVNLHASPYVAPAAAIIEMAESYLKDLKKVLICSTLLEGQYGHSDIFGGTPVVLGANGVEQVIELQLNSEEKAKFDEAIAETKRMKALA
Chain of Protein kinase 7 (PK7), Plasmodium falciparum 3D7 (PF3D7_0213400) (Q7YTF7 1-343): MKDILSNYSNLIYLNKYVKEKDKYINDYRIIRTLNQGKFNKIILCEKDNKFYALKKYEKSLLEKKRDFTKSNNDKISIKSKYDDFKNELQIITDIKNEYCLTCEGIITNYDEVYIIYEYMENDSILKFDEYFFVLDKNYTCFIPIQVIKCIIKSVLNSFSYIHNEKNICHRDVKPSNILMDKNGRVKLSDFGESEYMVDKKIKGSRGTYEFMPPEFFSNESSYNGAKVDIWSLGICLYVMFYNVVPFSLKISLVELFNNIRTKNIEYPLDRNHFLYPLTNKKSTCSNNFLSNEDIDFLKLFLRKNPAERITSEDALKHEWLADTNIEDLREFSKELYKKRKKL
Chain of Plasmodium falciparum protein kinase 6 (PK6, PF3D7_1337100) (Q8IDW1 1-305): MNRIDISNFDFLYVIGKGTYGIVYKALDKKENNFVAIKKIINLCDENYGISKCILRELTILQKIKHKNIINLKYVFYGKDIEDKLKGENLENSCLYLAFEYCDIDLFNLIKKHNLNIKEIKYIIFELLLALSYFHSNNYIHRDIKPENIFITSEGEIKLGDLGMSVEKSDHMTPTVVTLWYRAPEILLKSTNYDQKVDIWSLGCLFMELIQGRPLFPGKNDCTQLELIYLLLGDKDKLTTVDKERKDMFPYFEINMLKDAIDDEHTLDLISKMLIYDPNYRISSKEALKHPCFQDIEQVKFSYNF
Chain of Calcium-dependent protein kinase 1 (Plasmodium falciparum (isolate 3D7)) (P62344 whole entry, looked up): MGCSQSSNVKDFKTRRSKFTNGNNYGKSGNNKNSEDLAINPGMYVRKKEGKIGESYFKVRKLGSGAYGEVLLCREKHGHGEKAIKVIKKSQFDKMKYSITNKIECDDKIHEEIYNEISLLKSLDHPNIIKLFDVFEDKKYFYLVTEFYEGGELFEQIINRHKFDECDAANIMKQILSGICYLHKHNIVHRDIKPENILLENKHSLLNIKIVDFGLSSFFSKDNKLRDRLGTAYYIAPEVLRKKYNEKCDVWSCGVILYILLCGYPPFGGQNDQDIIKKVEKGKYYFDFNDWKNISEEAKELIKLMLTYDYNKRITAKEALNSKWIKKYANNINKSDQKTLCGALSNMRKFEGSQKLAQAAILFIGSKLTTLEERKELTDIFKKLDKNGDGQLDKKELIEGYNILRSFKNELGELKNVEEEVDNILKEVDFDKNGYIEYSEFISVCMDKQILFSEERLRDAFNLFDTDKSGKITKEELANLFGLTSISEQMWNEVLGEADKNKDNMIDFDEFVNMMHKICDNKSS

`COc1cc(Cc2cnc(N)nc2N)cc(OCC(C)(C)C(=O)O)c1OC`: the values for the growth inhibition in assay [1] and in assay [4] were -4% and 89% (active), respectively. Besides, the values for the inhibition in assay [2] and in assay [3] were -3% and -2%, respectively. Also, the result in assay [5], in assay [6], in assay [7] and in assay [8] was inactive.

For the compound `NC(=O)c1cccc(Nc2nccc(Nc3ccc4[nH]c(-c5ccccc5)cc4c3)n2)c1`, the growth inhibition in assay [1] was 98% (active); in assay [4], 101% (active). For the same compound, the values for the inhibition in assay [2] and in assay [3] were 28% and -2%, respectively. The result in assay [5], in assay [6], in assay [7] and in assay [8] was inactive.

As for `O=C(Nc1ccsc1)Nc1cccc(-c2cccc(-c3nc4ccccc4[nH]3)c2)c1`, the growth inhibition in assay [1] is 55% (active); in assay [4], 101% (active). Moreover, the inhibition in assay [2] is 61% (active); in assay [3] it was -7%. The result in assay [5], in assay [6], in assay [7] and in assay [8] was inactive.

For the compound `CCOC(=O)N[C@@H]1CN[C@@H](C#Cc2cc3c(Nc4ccc(OCc5cccc(F)c5)c(Cl)c4)ncnc3s2)C1`, the growth inhibition in assay [1] is 13%; in assay [4], 86% (active). Moreover, the inhibition in assay [2] is 8%; in assay [3], -3%. The result in assay [5], in assay [6], in assay [7] and in assay [8] was inactive.

For the compound `CCCCCOc1ccc(NC2=CC(=O)C(=O)c3ccccc32)cc1`, the results for the growth inhibition in assay [1] and in assay [4] were 96% (active) and 99% (active), respectively. For the same compound, the inhibition in assay [2] was 10%; in assay [3], -4%. The result in assay [5], in assay [6], in assay [7] and in assay [8] was inactive.

As to `CCCCCNc1nc2nc(N)nc(N)c2nc1-c1ccccc1`, the growth inhibition in assay [1] is -4%; in assay [4] it was 91% (active). In addition, the inhibition in assay [2] is 9%; in assay [3], -2%. Also, the outcome in assay [5], in assay [6], in assay [7] and in assay [8] was inactive.

With `CC(=O)Nc1ccc(C(=O)Nc2cccc(-c3csc(-c4nc5ccccc5[nH]4)c3)c2)cn1`, the results for the growth inhibition in assay [1] and in assay [4] were 97% (active) and 101% (active), respectively. Further, the inhibition is 6% in assay [2] and -3% in assay [3]. Besides, the result in assay [5], in assay [6], in assay [7] and in assay [8] was inactive.

For the compound `COc1cc(NC(=O)/C=C/c2ccccc2OC(F)(F)F)cc(OCCN2CCN(CCN3CCOCC3)CC2)c1`, the growth inhibition was 25% in assay [1] and 98% (active) in assay [4]. Also, the inhibition in assay [2] is 20%; in assay [3], -1%. Also, the outcome in assay [5], in assay [6], in assay [7] and in assay [8] was inactive.

As for `COc1ccccc1C1CCN(C2CCC(NC(=O)/C=C/c3cccc(Cl)c3)CC2)CC1` (configuration not stated), the growth inhibition in assay [1] is 20%; in assay [4] it was 92% (active). Besides, the figures for the inhibition in assay [2] and in assay [3] were 54% (active) and 3%, respectively. The outcome in assay [5], in assay [6], in assay [7] and in assay [8] was inactive.

In the case of `COc1cc(NC(=O)c2cc([N+](=O)[O-])ccc2NC(=O)CNC2CCCC(C)C2C)cc(OC)c1` (configuration not stated), the figures for the growth inhibition in assay [1] and in assay [4] were 80% (active) and 97% (active), respectively. Also, the inhibition in assay [2] is 21%; in assay [3] it was 4%. Moreover, the outcome in assay [5], in assay [6], in assay [7] and in assay [8] was inactive.

`CC(C)(C)c1ccc(CN2CCCCC(NC(=O)c3cc(-c4ccccc4Cl)cs3)C2)cc1` (configuration not stated): the growth inhibition is 98% (active) in assay [1] and 101% (active) in assay [4]. Further, the inhibition is 3% in assay [2] and -1% in assay [3]. Besides, the outcome in assay [5], in assay [6], in assay [7] and in assay [8] was inactive.

For the compound `COCc1nc(-c2ccccc2)nc(N2CCN(C(=O)NC(C)C)CC2)c1Cc1ccccc1F`, the growth inhibition in assay [1] was 94% (active); in assay [4] it was 96% (active). In addition, the inhibition in assay [2] was 35%; in assay [3], -3%. For the same compound, the outcome in assay [5], in assay [6], in assay [7] and in assay [8] was inactive.

For the compound `N#Cc1ccc(N2CCN(Cc3ccc(-c4cccc(-c5nc6ccccc6[nH]5)c4)cc3)CC2)nc1`, the growth inhibition in assay [1] is 29%; in assay [4], 95% (active). Also, the inhibition in assay [2] was 33%; in assay [3] it was -1%. The outcome in assay [5], in assay [6], in assay [7] and in assay [8] was inactive.

For the compound `O=C(NC(NC(=S)Nc1ccc([N+](=O)[O-])cc1)C(Cl)(Cl)Cl)c1cccc(Cl)c1` (configuration not stated), the growth inhibition in assay [1] is 100% (active); in assay [4], 97% (active). Besides, the inhibition in assay [2] is 24%; in assay [3] it was 0%. Also, the result in assay [5], in assay [6], in assay [7] and in assay [8] was inactive.

Turning to `COc1ccc2nccc([C@@H](O)CN3CCC(NC(=O)c4cc5c(Cl)cc(Cl)cc5[nH]4)CC3)c2c1`, the results for the growth inhibition in assay [1] and in assay [4] were 98% (active) and 100% (active), respectively. The inhibition was 22% in assay [2] and -3% in assay [3]. Besides, the result in assay [5], in assay [6], in assay [7] and in assay [8] was inactive.

Regarding `CCN(CC)CCNC(=O)c1ccc(NC(=O)c2oc3c(Cl)cccc3c2C)cc1`, the growth inhibition in assay [1] is 68% (active); in assay [4], 98% (active). The figures for the inhibition in assay [2] and in assay [3] were 24% and 5%, respectively. The outcome in assay [5], in assay [6], in assay [7] and in assay [8] was inactive.

As to `COc1cc(Cc2cnc(NCCN3CCNCC3)nc2N)ccc1OCc1ccc(C(F)(F)F)cc1`, the figures for the growth inhibition in assay [1] and in assay [4] were 4% and 98% (active), respectively. Also, the inhibition was 12% in assay [2] and 4% in assay [3]. The result in assay [5], in assay [6], in assay [7] and in assay [8] was inactive.

With `COc1ccc(CN2CCC(NCc3ccc(C(F)(F)F)cc3)CC2)cc1`, the growth inhibition in assay [1] is -1%; in assay [4], 97% (active). The inhibition in assay [2] is 37%; in assay [3] it was 2%. Besides, the result in assay [5], in assay [6], in assay [7] and in assay [8] was inactive.

Turning to `Cc1cc(-c2ccc3c(c2)CCN(CCC2CCC(NC(=O)/C=C/c4cccc(Cl)c4)CC2)CC3)on1` (configuration not stated), the results for the growth inhibition in assay [1] and in assay [4] were 49% and 101% (active), respectively. The figures for the inhibition in assay [2] and in assay [3] were 16% and -4%, respectively. Further, the outcome in assay [5], in assay [6], in assay [7] and in assay [8] was inactive.
